The source of these data is the supplement of paper PMC8728848.

Shown is part of a subset that was picked to be rich in the strongest signals.

Common to all, as to experiment: glycan array binding signal (z-score within array); higher = stronger binding
Holding throughout (conditions): glycan notation: IUPAC condensed, linker removed

One assay concerns the target Gal3S6S(b1-4)GlcNAc6S. The gist of the method: (§1)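 The binding signal is a Z-score computed within each array and averaged over linkers. Arrays of the same protein sequence at different concentrations or buffers were also averaged together. Data originate from 3228 arrays in the Consortium for Functional Glycomics database, kept only where the protein sequence was available.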

The target in assay [1] is GalNAc(b1-3)Gal(a1-4)Gal(b1-4)GlcNAc. The essentials:
as §1

For another assay, the target named is GalNAc(b1-4)GlcNAc. The essentials: as §1
The target of assay [2] is GlcNAc(a1-4)Gal(b1-4)GlcNAc. The gist of the method: as §1
The target in assay [3] is GlcNAc(b1-2)[GlcNAc(b1-6)]Man(a1-6)[GlcNAc(b1-4)][GlcNAc(b1-2)Man(a1-3)]Man(b1-4)GlcNAc(b1-4)GlcNAc. The gist of the method:
as §1

Assay [4] deals with GlcNAc(b1-3)[GlcNAc(b1-4)][GlcNAc(b1-6)]GlcNAc. The gist of the method:
as §1

The target of the next assay is GlcNAc(b1-4)GlcNAc. The gist of the method: as §1
Assay [5] concerns the target GlcNAc(b1-4)GlcNAc(b1-4)GlcNAc(b1-4)GlcNAc(b1-4)GlcNAc(b1-4)GlcNAc. The essentials:
as §1

A further assay addresses Man(b1-4)GlcNAc. The gist of the method:
as §1

The target of assay [6] is Neu5Ac(a2-3)Gal(b1-3)GlcNAc(b1-2)Man. The essentials:
as §1

Assay [7] has as its target Neu5Ac(a2-3)Gal(b1-3)GlcNAc(b1-4)Gal(b1-4)Glc. The gist of the method: as §1
Assay [8] has as its target Neu5Ac(a2-3)Gal(b1-3)[Fuc(a1-4)]GlcNAc. The gist of the method: as §1
Assay [9] has as its target Neu5Ac(a2-3)Gal(b1-3)[Neu5Ac(a2-6)]GlcNAc(b1-3)[Fuc(a1-3)[Gal(b1-4)]GlcNAc(b1-6)]Gal(b1-4)Glc. The gist of the method:
as §1

The target of assay [10] is Neu5Ac(a2-3)Gal(b1-4)GlcNAc(b1-2)[Neu5Ac(a2-3)Gal(b1-4)GlcNAc(b1-4)]Man(a1-3)[GlcNAc(b1-4)][Neu5Ac(a2-3)Gal(b1-4)GlcNAc(b1-2)[Neu5Ac(a2-3)Gal(b1-4)GlcNAc(b1-6)]Man(a1-6)]Man(b1-4)GlcNAc(b1-4)GlcNAc. The gist of the method:
as §1

In assay [11] the target is Neu5Ac(a2-3)Gal(b1-4)[Fuc(a1-3)]GlcNAc(b1-2)Man. The essentials:
as §1

The target in assay [12] is Neu5Ac(a2-6)Gal(b1-4)GlcNAc(b1-2)Man(a1-3)[Gal(b1-4)GlcNAc(b1-2)Man(a1-6)]Man(b1-4)GlcNAc(b1-4)GlcNAc. The essentials: as §1
The target of assay [13] is Neu5Ac(a2-6)Gal(b1-4)GlcNAc(b1-3)Gal(b1-4)GlcNAc(b1-3)Gal(b1-4)GlcNAc(b1-2)Man(a1-3)[Neu5Ac(a2-6)Gal(b1-4)GlcNAc(b1-3)Gal(b1-4)GlcNAc(b1-3)Gal(b1-4)GlcNAc(b1-2)Man(a1-6)]GalNAc. The essentials: as §1
Assay [14] has as its target Neu5Ac(a2-6)Gal(b1-4)GlcNAc(b1-3)Gal(b1-4)GlcNAc(b1-3)GalNAc. The essentials: as §1
The target in a further assay is Neu5Ac(b2-6)GalNAc. The gist of the method:
as §1

For another assay, the target named is Neu5Gc(a2-3)Gal(b1-4)Glc. The gist of the method: as §1
The target of assay [15] is Neu5Gc(a2-3)Gal(b1-4)GlcNAc. The essentials:
as §1

Assay [16] deals with Neu5Gc(b2-6)Gal(b1-4)GlcNAc. The gist of the method: as §1

B1: SynCAM (Mus musculus) (protein)
chain: MASAVLPSGSQCAAAAAVAAAAAPPGLRLRLLLLLLSAAALIPTGDGQNLFTKDVTVIEGEVATISCQVNKSDDSVIQLLNPNRQTIYFRDFRPLKDSRFQLLNFSSSELKVSLTNVSISDEGRYFCQLYTDPPQESYTTITVLVPPRNLMIDIQKDTAVEGEEIEVNCTAMASKPATTIRWFKGNKELKGKSEVEEWSDMYTVTSQLMLKVHKEDDGVPVICQVEHPAVTGNLQTQRYLEVQYKPQVHIQMTYPLQGLTREGDAFELTCEAIGKPQPVMVTWVRVDDEMPQHAVLSGPNLFINNLNKTDNGTYRCEASNIVGKAHSDYMLYVYDPPTTIPPP
Consider B1, for which the “glycan array binding signal (z-score)” value is 2.69 with Gal3S6S(b1-4)GlcNAc6S; 2.45 in assay [1]; 2.71 with GalNAc(b1-4)GlcNAc; -1.14 in [2]; -0.782 in assay [3]; 2.58 in assay [4]. Also, the “glycan array binding signal (z-score)” value is -1.17 with GlcNAc(b1-4)GlcNAc; 0.16 in assay [5]; -0.306 in the assay with Man(b1-4)GlcNAc; -0.517 in assay [6]; -0.756 in assay [7]; 0.283 in assay [8]. The “glycan array binding signal (z-score)” value in [9] was -0.498; in assay [10] it was 0.594; in assay [11], 3.11; in assay [12] it was -0.518; in [13], 2.42; in assay [14], -0.464. In addition, the “glycan array binding signal (z-score)” value was -0.413 with Neu5Ac(b2-6)GalNAc, -0.801 with Neu5Gc(a2-3)Gal(b1-4)Glc, -0.921 in assay [15] and 0.145 in assay [16].
